Results on 40 compounds are retold here after PubChem BioAssay (NCI).

The structures appear in SMILES notation. The panel holds about 83,000 compounds, 20% with a hit somewhere; the sample as a whole holds those more often.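 Percent growth is the endpoint: 0 to 100 indicates growth inhibition (40 means 60% inhibition), 0 means no net growth, and negative values indicate cell death.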 Values without a mark were called inactive. Activity calls are given as the source filed them.

In the assay the test system is UACC-62 melanoma. Briefly: NCI-60 one-dose screen, 48 h (100 = growth as untreated, 0 = no growth, -100 = all killed). As to conditions: 10 µM. As to the method: Growth inhibition of the UACC-62 human tumor cell line is measured as a screen for anti-cancer activity. Cells are grown in 96 well plates and exposed to the test compound for 48 hours. Compounds are tested at a single concentration, which is 10^-5 M for most compounds. The reported endpoint is percent growth (GI% or GIPRCNT), where numbers from 0 - 100% represent growth inhibition, and numbers from -100% - 0 represent cell death. For example, a value of 40 represents 60% growth inhibition. A value of 0 means no net growth occurred over the course of the experiment. A value of -40 indicates 40% of cells at the beginning of the experiment died by the end of the experiment. A value of -100 means all cells are dead at the end of the experiment.
NCI-60 Human Tumor Cell Lines Screen was performed using the standard one-dose NCI protocol, which is described in more detail at https://dtp.cancer.gov/discovery_development/nci-60/default.htm.
Compounds with GIPRCNT values below 10 were considered active. Activity score was based on GIPRCNT using the following formula: […]
Score is 0 for GIPRCNT values of 100 or above, 50 for GIPRCNT values of 0, and 100 for GIPRCNT values of -100.
In the case of `Nc1ncn([C@@H]2O[C@H](CO)[C@@H](O)[C@H]2O)c(=O)n1`, the growth is 12.5%. As to `CCCCN(CCCC)CCCCCCCCC(O)c1cc2ccccc2c2ccccc12` (stereo not given), the growth was 61.8%. Consider `COc1cc(C(=O)/C=C/c2cc(-c3cc(OC)c(OC)c(OC)c3)n[nH]2)cc(OC)c1OC`, for which the growth was 51%. For the compound `N=C(N)c1ccc(-c2ccc(-c3cccs3)o2)cc1`, the growth is 67.7%.

Turning to `CCCCCCCCN(CCCCCCCC)CCCCCCCCCN1CCCc2cc(OC)ccc21`, the growth was 86.8%. Then `COc1ccc(C2=NN(C(=O)c3ccc(S(C)(=O)=O)cc3)C(c3ccc(OC)c(OC)c3)C2)c(OC)c1` (stereo not given), with 95.2%; and `COc1cc(OC)cc(-c2cncn2-c2ccc(-c3nc4cc(OC)cc(OC)c4s3)cc2)c1`, with 58.8%. Consider `CC(C)(Cl)CCC1=C(Cl)C(=O)c2ccccc2C1=O`, for which the growth was 2.45% (active). In the case of `CC1(C)OC2=C(CC1Br)C(=O)C(=O)c1ccccc12` (stereo not given), the growth was -78.9% (active). With `COc1cc2nc(Nc3cccc(C(=O)O)c3)nc(N)c2cc1OC`, the growth was 90.2%.

With `COc1ccc(Cl)cc1C(=O)Nc1nc2ccc(Cl)cc2s1`, the growth was 91.5%.

Turning to `CCc1ccc2c(c1)N(CCO)C1=C(C(=O)OC1)C2c1ccccc1` (stereo not given), the growth was 70.6%. Then `COc1cc([C@@H]2c3cc4c(cc3C(Br)[C@H]3COC(=O)[C@H]23)OCO4)cc(OC)c1OC` (stereo not given in full), with 14.1%; and `CC1(C)Cc2c(sc3ncn4nc(-c5ccc(O)cc5)nc4c23)CO1`, with 82.5%; and `Nc1nc(N)c2c(ccc3nccc32)[nH]1`, with 47.2%.

Turning to `CC(=O)N1N=C(c2ccc(Cl)cc2)CC1c1sc(Cl)nc1Cl` (stereo not given), the growth was 83.3%. `Cc1cc(Nc2ccc(Cl)cc2)nc(NCCCNc2ccnc3cc(Cl)ccc23)n1`: the growth is -80.2% (active). Take `O=C(O)CC(Cl)C(Cl)CC(=O)O` (stereo not given): the growth is 100%. `COc1ccc2nc3cc(Cl)ccc3c(NCCNCC(C)O)c2c1` (stereo not given): the growth is 54.1%. Then `COc1ccc(-n2c(SCc3cc(OC)c(OC)c(OC)c3)nc3ccc(C)cc3c2=O)cc1`, with 56.7%; and `O=C(O)c1ccc(Cl)cc1Nc1ccc(F)cc1`, with 92.4%. For the compound `O=C(Nc1cccc(Br)c1)c1cc(=O)[nH]c2ccccc12`, the growth is 80.9%. In the case of `COc1cc(Nc2ccnc(NCCNc3ccnc4cc(Cl)ccc34)n2)cc(OC)c1`, the growth was 51.1%. `CCOC(=O)C1CCc2c(ccc3ccccc23)N1CCC#N` (stereo not given): the growth is 91%. `C#Cc1ccc(-n2c(/C=C/c3ccc(Cl)c(F)c3)nc3ncccc3c2=O)cc1`: the growth is -55.9% (active). Consider `C#Cc1ccc(-n2c(/C=C/c3ccc(O)cc3)nc3ncccc3c2=O)cc1`, for which the growth is 29.1%. In the case of `O=[N+]([O-])c1ccc(Oc2cccnc2)c([N+](=O)[O-])c1`, the growth is 84.5%.

In the case of `CC/C(=C(/c1ccc(OCCN(C)C)cc1)c1ccc(OC(=O)CCC(=O)c2c(C)[nH]c(/C=C3\N=C(c4ccc[nH]4)C=C3OC)c2C)cc1)c1ccccc1`, the growth was -13.8% (active).

As to `Oc1[nH]c2cc(Cl)ccc2c1/C=c1/ccc2c(c1)N=C(c1cc(F)cc(F)c1)N=2`, the growth was 36.4%. Then `CCN(CC)CCOc1nc2ccccc2c2c1-c1ccc(OC)cc1C2=O`, with 8.63% (active); and `COc1cc2c(cc1OC)N(CCO)C1=C(C(=O)OC1)C2c1ccc(Cl)c(Cl)c1` (stereo not given), with 101%; and `Nc1ccn(C2CC(O)C(CO)O2)c(=O)n1` (stereo not given), with 100%.

As for `O=C(Nc1cccc(-n2cc(-c3ccncc3)c(-c3cc(O)cc(Cl)c3)n2)c1)c1ccc(N2CCOCC2)c(C(F)(F)F)c1`, the growth was 10.8%. The value for `COc1cc(C(=O)N2CCN(c3ccccc3OC)CC2)c(N)cc1OCCCN1CCN(c2ccccc2OC)CC1` was 79.4%; that for `COc1ccc2c(c1)O/C(=C\c1ccc([N+](=O)[O-])o1)C2=O` was -37.6% (active). Consider `COc1ccc(-c2ccc(-c3ccc(C(=N)N)cn3)o2)cc1`, for which the growth was 89.7%.

`Cc1cc(Cc2cc(C)c(O)c(C)c2)cc(C)c1O`: the growth was 53.2%. With `COc1ccccc1CNCCCN1C(=O)c2ccc3c4c(ccc(c24)C1=O)C(=O)N(CCCN)C3=O`, the growth was -90.2% (active). With `COc1ccc(-c2nn(-c3cccc(NC(=O)c4ccc5c(c4)OCCO5)c3)cc2-c2ccncc2)cc1Cl`, the growth is 34.1%.

For `O=C(Nc1ccc(CO)cc1)c1ccccc1Nc1ccnc(C(F)(F)F)c1`, the growth is 95.4%.
